# Screens: PubChem BioAssay, National Center for Advancing Translational Sciences (NCATS)
# This is a sample that favours compounds with a hit; in the whole collection about 7% have one here.
# a7 integrin act = integrin-mediated muscular dystrophy alleviation activation. alpha7betagal myoblasts, beta-gal FDG fluorescence, 48 h. Potency, µM (highest dose often 38.3 µM), without a hit: at the highest dose activation, usual class: activators. hit rate 0.064% among 350,000;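 also: potency is read from the fitted curve at half-maximal effect; 100% = response of the positive control SU9516; nearly all actives have a fitted effect of over 60% in size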
#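 Alpha7betagal+/- myoblasts (passage 13) were plated 16-24 hr, then exposed to compounds (1:260 dilution of DMSO stock) for 48 hours at 37C. After MPER lysis, β-galactosidase reporter activity was read as FDG fluorescence (ex 480/em 540) after 30 minutes.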
# S2 tox = viability counter-screen for ATXN expression inhibitors; S2 cells (HEK-293 line with an ATXN2-luciferase reporter) viability, CellTiter-Fluor protease fluorescence, 24 h; Potency, µM (doses to about 56.7 µM), most hits filed as cytotoxic; hit rate 0.49% among 400,000; also: potency is read from the fitted curve at half-maximal effect; nearly all actives have a fitted effect of over 40% in size
# ATXN2 expr inh = reduces ATXN2 reporter expression in HEK-293 cells; HEK-293 ATXN2-luciferase reporter, luminescence, 24 h; Potency, µM (series often up to 57 µM), without a hit: at the top dose activity change, negative = inhibition, usual class: inhibitors; hit rate 0.72% among 360,000; AID 1745845; also: potency is read from the fitted curve at half-maximal effect; % is scaled to controls: 0 for no effect and ±100 for the full control effect; nearly all actives have a fitted effect of over 55% in size
#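 qHTS (up to 57 uM final) was run with 24 h compound exposure of reporter cells at 37 °C. Each well was multiplexed: SteadyGlo luminescence measured ATXN2-luciferase expression after a fluorogenic Gly-Phe-AFC viability readout (25 uM final).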
# D3 antag = antagonists of human D3 dopamine receptor | hit rate 2.5% among 360,000 | P35462 | D3R cells, DiscoveRx beta-arrestin luminescence, antagonist mode; stronger effect = lower value | max response, negative = inhibition, %; in the data active = max response below about -50%; inconclusive = no clear call, values can overlap the other calls; also: % is scaled to controls: 0 for no effect and ±100 for the full control effect
# Target sequence (P35462 whole entry, looked up): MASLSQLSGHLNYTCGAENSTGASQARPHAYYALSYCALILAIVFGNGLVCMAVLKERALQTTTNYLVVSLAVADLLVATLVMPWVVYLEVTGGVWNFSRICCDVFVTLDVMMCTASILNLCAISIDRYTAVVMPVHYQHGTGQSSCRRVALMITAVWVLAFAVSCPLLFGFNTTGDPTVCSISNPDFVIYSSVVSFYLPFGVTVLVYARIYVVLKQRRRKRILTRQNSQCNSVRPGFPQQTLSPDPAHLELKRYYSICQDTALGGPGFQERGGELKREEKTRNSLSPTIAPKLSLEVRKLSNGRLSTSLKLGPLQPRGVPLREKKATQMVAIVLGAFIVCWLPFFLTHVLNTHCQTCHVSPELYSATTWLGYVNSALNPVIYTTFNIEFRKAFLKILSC
#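 Cells plated overnight at 1500 cells/well, then exposed to library compounds with dopamine controls for 90 minutes at 37 degrees C. DiscoveRx reagent added for 30–60 minutes at room temperature; luminescence read, quantitative HTS format.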
# D3 ag = D3 dopamine receptor (human) agonism; AID 652048; P35462; hit rate 0.58% among 410,000; max activation, %; D3R DiscoveRx beta-arrestin cells, luminescence, 90 min; in the data active = max activation above about 30%; also: 0% is about no effect
#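 Agonist mode: compounds and dopamine controls were applied to plated cells for 90 min at 37 degrees C after an overnight attachment at 1500 cells/well. Luminescent read-out followed 30 - 60 minutes at room temperature with DiscoveRx detection reagent.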
# IL-1B inflam inh = inflammasome signaling inhibition, IL-1 beta readout | THP-1 LPS/ATP IL-1B secretion, AlphaLISA, 16 h; stronger effect = lower value | activity change, % at 57.5 µM | hit rate 4.7% among 360,000 | AID 743279; in the data active = activity change below about -50%; inconclusive = mostly about -30% to -49%; also: % is scaled to controls: 0 for no effect and ±100 for the full control effect
#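 THP-1 cells pretreated 1 hr with compounds (up to 57.5 uM final), then stimulated with LPS (250 ng/mL final) plus ATP (1.25 mM final); secreted IL-1B measured by AlphaLISA after 16 hr, decreased signal indicating inhibition.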
# Active calls of the source: *; i = inactive; ? = inconclusive; . = no result given; ! = a repeat was not active; [ ] = remark or other dose. Unless noted, calls follow the shape of the dose curve; as a rule, active = well fitted curve in the direction sought with a large enough effect; inconclusive = small, poorly fitted or top-dose-only effect, or another doubt; inactive = no such curve, though single readings can be large; an effect the other way counts as inactive or inconclusive.
SMILES,a7 integrin act,S2 tox,ATXN2 expr inh,D3 antag,D3 ag,IL-1B inflam inh
C/C=C\C=C/C(=O)Nc1cccc(C2=NOC3(C2)C[C@@H](C(N)=O)N(C(=O)CCCCC)C3)c1 (some centres undefined),-12.6%,i,-0.6%,46.2,10.9,-27.6
CN(C)CCN(C(=O)c1ccc2c(c1)OCCO2)c1nc2cc3c(cc2s1)OCO3,21.4%,i,5.3%,-19.9,-8.8,-53.8*
COC(=O)N/N=C\c1ccccc1OC/C=C/c1ccccc1,-12.6%,i,6.7%,-10.2,-26.4,-64.6*
COc1cc(CNC(=O)Nc2nc(C(N)CCc3ccccc3)cs2)cc(OC)c1OC (centres undefined),.,?,?,0.0,-10.0,-54.0*
CCSc1nc2c(c(=O)n(C)c(=O)n2C)n1Cc1ccc(Cl)cc1,25.3%,i,-21.0%,0.9,-0.8,0.0
O=C1CC(NS(=O)(=O)c2ccc3ccccc3c2)CN1c1ccccc1 (centres undefined),17.2%,i,-31.2%,5.5,2.2,-8.2
CCOC(=O)C1CCCN(c2nc3c(C)cccn3c(=O)c2/C=C(\C#N)C(=O)NCc2ccco2)C1 (centres undefined),16.3%,i,.,12.2,5.4,9.5
COc1ccc(OC)c(-c2csc(NC(=O)C3CSC4(C)CCC(=O)N34)n2)c1 (centres undefined),-34.4%,i,-8.2%,10.8,-4.9,-54.8*
O=C(NCc1ccccc1)c1ccc(-c2ccc(F)c(F)c2)c2ccoc12,.,i,-12.1%,0.0,-7.5,-72.4*
N#CC1=C(N)Oc2cc(N)ccc2C1c1cc(Br)cs1 (centres undefined),0.6%,i,-8.3%,-18.4,3.1,-66.0*
Cc1cccc(N2CCN(C(=O)c3noc4c3CCCCC4)CC2)c1C,.,.,.,.,-15.2,.
CC(=O)Nc1cc(NC(C)=O)cc(-c2nc3ccccc3[nH]2)c1,-12.1%,31.6µM*!,?,3.8,4.4,12.8
CN=C1SC(CC(=O)Nc2ccc(F)cc2F)C(=O)N1/N=C/c1ccc(OC(F)F)c(OC)c1 (centres undefined),-9.8%,?,?,0.8,14.1,-5.1
CCn1c(SCC(=O)n2c(C)c(C)c3ccccc32)nnc1-c1ccco1,19.2%,i,-24.0%,5.8,-7.2,-3.6
CCN(CC)c1cc(C)c2cc(NC(=O)c3ccc(F)cc3Cl)ccc2n1,.,?,?,.,6.7,.
Nc1nc(-c2ccccc2)c(N=Nc2ccccc2Cl)s1,-36.6%,.,?,-59.4*,-7.9,-63.8*
COc1ccc(C)cc1NC(=O)c1ccc(CN2CCN(c3ccccc3)CC2)cc1,-16.9%,i,44.7%,?,20.0,8.1
COc1ccccc1OCCNC(=O)Nc1ccc(Br)cc1,8.8%,i,-26.2%,-9.1,-9.5,-21.6
O=C(/C=C/c1cccc(Br)c1)N1CCN(c2cccc(C(F)(F)F)c2)CC1,-13.6%,i,5.5%,9.1,3.3,-24.7
CNCCCOc1ccc(C)cc1Br,-57.9%,i,-13.4%,-53.2*,-8.1,-24.7
CCc1ccc(/C=C/C(=O)C2C(=O)c3ccccc3C2=O)cc1,-24.8%,i,?,?,10.2,?
CCOC(=O)c1c(C)oc2c1c(C(c1ccccc1)N1CCOCC1)c(O)c1ccccc12 (centres undefined),-19.3%,.,?,7.3,-6.3,-70.6*
Cc1nc(SCC(=O)NCC2CCCO2)c2c3c(sc2n1)CCCC3 (centres undefined),-18.1%,?,3.3%,1.0,7.5,-1.3
COc1cc(NC(=O)Cc2ccc(S(=O)(=O)N3CCOCC3)s2)c(OC)cc1Cl,6.0%,i,-3.1%,1.3,0.9,11.8
Cc1cc(C)c2c(N)c(C(=O)NCc3ccco3)sc2n1,-6.6%,i,31.2%,16.3,-6.1,-61.1*
SMILES,a7 integrin act,S2 tox,ATXN2 expr inh,D3 antag,D3 ag,IL-1B inflam inh
CCOc1ccccc1C1CC(=O)NC(C)=C1C(=O)OC1CCCCCC1 (centres undefined),.,i,-2.8%,.,-3.3,.
Cc1cccc(N=C2NC(=O)/C(=C3/C(=O)N(C)c4ccccc43)S2)c1C,-31.2%,i,-11.6%,-93.4*,-4.7,7.6
CCS/C(N)=N/N=C/c1cc(C)ccc1O,8.3%,i,51.9%,-52.9*,-6.2,-55.1*
Nc1cccnc1S(=O)(=O)c1ccccc1,-8.5%,i,10.8%,-11.2,-6.5,16.3
O=C(COC(=O)c1cc(=O)[nH]c2ccccc12)NCc1ccccc1Cl,0.2%,?,0.4%,3.7,0.3,40.0
O=C(Cc1ccc(S(=O)(=O)N2CCOCC2)s1)Nc1cc(Cl)ccc1Cl,-9.6%,i,3.1%,-3.8,4.9,-56.6*
COc1ccc(CCCNC(=O)C2Cc3c(-c4ccccc4)ccnc3O2)cc1 (centres undefined),.,17.8µM*,?,-13.8,-2.9,-22.0
O=[N+]([O-])c1ccc(/C=N/n2cnc3ccccc32)s1,-69.1%,.,?,2.7,-1.7,-73.8*
Cc1ccc(C)c(OCC(=O)NNC(=O)CCN2CCN(c3ccccc3)CC2)c1,-22.7%,i,-17.4%,-71.4*,-5.8,-10.0
CCOC(=O)C1(CC2CC2)CCN(Cc2cn(C)c3ccccc23)CC1,-54.4%,?,-1.3%,?,-12.3,-81.6*
Cc1oc(C(C)(C)C)cc1C(=O)N1CCN(C(c2ccccc2)c2ccccc2)CC1,-21.7%,i,-27.2%,-5.3,-5.3,-68.5*
CCOC(=O)CNC(=O)C1(/C=C/c2ccccc2)CC(=O)N1c1ccc(OC)cc1 (centres undefined),6.1%,i,-11.2%,?,-2.2,-16.5
Cc1ccc(CN(C(=O)COc2ccc(Cl)cc2)c2ccccn2)o1,.,i,46.0%,.,4.3,.
O=C(CS(=O)(=O)c1nc(-c2ccc(Cl)cc2)cn1-c1ccccc1)Nc1ccc(F)cc1F,.,i,9.8%,.,-7.2,.
Cc1ccc(C(=O)O)cc1N1CCCC1=O,-2.5%,i,-16.2%,-50.8*,-4.9,-3.1
CN1CCN(S(=O)(=O)c2cccc(C#N)c2)C(c2ccccc2)C1 (centres undefined),8.0%,i,3.6%,0.0,3.4,-13.0
COc1ccc(/C=C2\Sc3ccc(C(=O)N4CCN(Cc5ccccc5)CC4)cc3N(C)C2=O)cc1OC,-40.3%,?,.,2.0,7.9,-0.5
Fc1ccc(NC(=S)Nc2ccc(Cl)cc2Cl)cc1,-22.5%,i,-4.6%[11.3 µM],?,-7.5,-87.1*
Cc1ccc(C(=O)CN2C(=O)c3ccccc3S2(=O)=O)cc1,0.1%,i,1µM*,0.1,15.5,13.0
OC(COc1ccc(Cl)cc1)CN1C2=NCCCN2c2ccccc21 (centres undefined),-4.5%,i,-19.9%,?,-11.8,-17.3
CC(C)(C)C(=O)Nc1ccc(S(=O)(=O)NC2=NCCCCC2)cc1,?,i,1.7%,-6.7,5.4,6.1
